Compounds with a hit are over-represented: about 10% of the library has one in this group of screens.
JMJD2A Tudor inh: qHTS Assay for Inhibitors of JMJD2A-Tudor Domain; Lysine-specific demethylase 4A (Homo sapiens), O75164; 4.4% of 390,000 active; Potency, µM (doses to about 114 µM), without a hit: at the top dose activity change, negative = inhibition, hits mostly inhibitors; AlphaScreen JMJD2A-Tudor / H3K4me3 peptide binding; also: potency is read from the fitted curve at half-maximal effect; % is scaled to controls: 0 for no effect and ±100 for the full control effect; nearly all actives have a fitted effect of over 50% in size
G9a inh: qHTS Assay for Inhibitors of Histone Lysine Methyltransferase G9a. Histone-lysine N-methyltransferase EHMT2 (Homo sapiens), Q96KQ7. G9a H3K9 monomethylation, AlphaScreen, 2 h. Potency, µM (doses to about 102 µM), for the others: top-dose activity, negative = inhibition, hits mostly inhibitors. 8.8% of 350,000 active. AID 504332, 2011; also: potency is read from the fitted curve at half-maximal effect; % is scaled to controls: 0 for no effect and ±100 for the full control effect; nearly all actives have a fitted effect of over 75% in size
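Enzyme 20 nM + cpd, 15 min RT; add b-H3K9 pep 500 nM / SAM 20 uM; 2 h RT; anti-H3K9me1 Ab 0.5 ug/mL + SA donor / anti-rabbit acceptor beads 20 ug/mL each, 10 min; AlphaScreen read.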
CtBP-E1A blk: qHTS Assay for Inhibitors of the CtBP/E1A Interaction | 0.49% of 340,000 active | activity change, % (no concentration beside the values) | AlphaScreen GST-E1A/His-CtBP binding, 1536-well; hits give low values; in the data active = activity change below about -65%; inconclusive = mostly about -30% to -63%; also: % is scaled to controls: 0 for no effect and ±100 for the full control effect
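GST-E1A and His-tagged CtBP (125 nM each as 5X stock) were preincubated with pin-transferred compound for 2 h at 37 °C in the dark, then glutathione donor and nickel acceptor beads were added for 1 h before AlphaScreen reading.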
HP1b binding inh: HTS for Inhibitors of HP1-beta Chromodomain Interactions with Methylated Histone Tails; AlphaScreen HP1-beta / biotin-H3K9me3 peptide binding; Potency, µM (doses to about 114 µM), for inactives: top-dose activity change, negative = inhibition, actives largely listed as inhibitors; 0.56% of 390,000 active; AID 540317, 2011; also: potency is read from the fitted curve at half-maximal effect; nearly all actives have a fitted effect of over 70% in size
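Compound inhibition of the preformed complex between 50 nM HP1-beta and 50 nM biotinylated H3K9me3 peptide was read by AlphaScreen. Buffer was PBS pH 7.4 with 0.01% Tween-20. Incubations ran 30 min at room temperature, with 10 ug/mL donor/acceptor beads.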
Six1-Eya2 inh: qHTS Assay for Inhibitors of the Six1/Eya2 Interaction. AID 651725, 2012. AlphaScreen GST-Six1/His-Eya2 binding, biochemical; hits give low values. activity change, % (test concentration not listed). Homeobox protein SIX1 (Homo sapiens) + Protein phosphatase EYA2 (Homo sapiens), …. 0.56% of 360,000 active; in the data active = activity change below about -65%; inconclusive = mostly about -30% to -63%; also: % is scaled to controls: 0 for no effect and ±100 for the full control effect
Target sequence (O00167 whole entry, looked up): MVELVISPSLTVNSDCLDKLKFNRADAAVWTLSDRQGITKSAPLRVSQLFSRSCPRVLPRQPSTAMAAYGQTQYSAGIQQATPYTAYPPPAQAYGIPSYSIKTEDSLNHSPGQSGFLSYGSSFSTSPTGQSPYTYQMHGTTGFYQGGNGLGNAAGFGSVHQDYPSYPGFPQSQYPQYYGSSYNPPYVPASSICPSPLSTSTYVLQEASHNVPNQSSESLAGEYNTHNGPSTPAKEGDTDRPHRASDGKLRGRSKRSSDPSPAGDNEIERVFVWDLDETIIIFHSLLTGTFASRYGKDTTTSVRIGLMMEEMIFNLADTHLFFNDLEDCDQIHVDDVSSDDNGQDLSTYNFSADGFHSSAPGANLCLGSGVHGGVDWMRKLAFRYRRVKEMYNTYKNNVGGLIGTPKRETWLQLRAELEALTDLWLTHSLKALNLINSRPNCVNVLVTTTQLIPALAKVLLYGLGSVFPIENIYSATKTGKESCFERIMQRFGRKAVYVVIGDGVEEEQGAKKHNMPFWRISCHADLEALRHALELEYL
Target sequence (Q15475 whole entry, looked up): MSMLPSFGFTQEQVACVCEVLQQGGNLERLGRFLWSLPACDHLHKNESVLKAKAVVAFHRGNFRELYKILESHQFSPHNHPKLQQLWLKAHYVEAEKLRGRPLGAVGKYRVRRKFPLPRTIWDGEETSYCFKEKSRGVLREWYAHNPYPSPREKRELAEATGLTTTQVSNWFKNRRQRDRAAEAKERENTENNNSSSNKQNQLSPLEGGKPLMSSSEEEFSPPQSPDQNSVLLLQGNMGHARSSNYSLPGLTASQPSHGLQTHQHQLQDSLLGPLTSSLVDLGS
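GST-Six1 + His-Eya2 (5X stock: 250/500 nM); Tris pH 8.0, 300 mM NaCl, 0.05% BSA, 0.02% Tween 20; GSH donor/Ni acceptor beads; 1 h 37 °C dark; AlphaScreen readout.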
BAZ2B inh: qHTS Assay for Inhibitors of BAZ2B | Bromodomain adjacent to zinc finger domain protein 2B (Homo sapiens), Q9UIF8 | AID 504333, 2011 | 4.4% of 360,000 active | Potency, µM (series often up to 114 µM), for the others: at the top dose activity change, negative = inhibition, most hits filed as inhibitors | AlphaScreen BAZ2B-H3K14Ac peptide displacement; also: potency is read from the fitted curve at half-maximal effect; % is scaled to controls: 0 for no effect and ±100 for the full control effect; nearly all actives have a fitted effect of over 60% in size
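Complex of BAZ2B and biotin-H3K14Ac (50 nM apiece) forms over 30 min at RT, then faces library compounds up to 110 uM for another 30 min; AlphaScreen beads added, 20 min dark incubation, luminescence read.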
An asterisk follows results filed as active; u = inconclusive; x = not tested or not shown; [ ] = remark or other dose. Unless noted, calls follow the shape of the dose curve; as a rule, active = well fitted inhibition curve with a large enough effect; inconclusive = small, poorly fitted or top-dose-only effect; inactive = no such curve, though single readings can be large or run the other way.

SMILES	JMJD2A Tudor inh	G9a inh	CtBP-E1A blk	HP1b binding inh	Six1-Eya2 inh	BAZ2B inh
Cc1cc2ccccc2n1-c1ccc(C(=O)N2CCC(C(=O)NCc3ccc(Cl)cc3)CC2)s1	-20.1%	-7.4%[59 µM]	x	9.7%	x	-21.7%
O=C(COC(=O)c1cc(S(=O)(=O)N2CCc3ccccc3C2)ccc1Cl)NCc1ccco1	79.4µM*	39.8µM*	3.8	u	-17.5	u
COc1ccc(C(=O)NCc2nnc(SCC(=O)c3ccccc3)n2C)cc1OC	-13.0%	56.2µM*	-6.6	19.1%	-11.7	7.3%
O=C(N/C(=C/c1ccc(Br)cc1)C(=O)N1CCOCC1)c1ccco1	2.8%	-6.8%	3.2	23.0%	-1.8	-7.1%
CN(C)c1ccc(NC(=O)c2ccc3nsnc3c2)cc1	-35.3%	4.47µM*	-17.0	-13.4%	-12.7	-11.3%
c1ccc(CN2CCN(c3ncccn3)CC2)cc1	4.47µM*	25.1µM*	0.0	-30.8%	-9.9	u
Cc1cccc(NC(=O)c2cccc(C(=O)Nc3cccc(C)c3)n2)c1	-20.9%	x	1.1	-2.6%	7.0	x
O=C(NNc1ccc(-c2csnn2)cc1)c1cc(Cl)cc(Cl)c1	-20.1%	x	-3.3	33.6%	-11.9	-1.9%
O=C(CN1CCN(c2ccccc2F)CC1)c1ccc(O)c(O)c1	-20.4%	31.6µM*	0.0	61.9%	15.5	-15.8%
CN(C)CCc1cc2c(c3c1ccc1ccccc13)OCO2	-54.2%	39.8µM*	x	u	u	u
Cc1ccc(CNc2ccc3c(c2)ncn3C(C)(C)C)cc1	-20.6%[11.4 µM]	7.08µM*	-11.3	-11.4%	-22.4	35.5µM*
COC(=O)c1ccc(-c2ccco2)n1Cc1cc(C)ccc1C	-21.3%	-3.4%	-4.4	5.1%	-6.0	-0.8%
Cc1ccc(C(=O)N/C(=C\c2ccco2)C(=O)N2CCCCC2)cc1	-20.3%	44.7µM*	-1.7	u	4.3	-12.6%
O=[N+]([O-])c1ccccc1-c1ccc(C(=S)N2CCCCC2)o1	44.7µM*	20µM*	u	50.1µM*	u	25.1µM*
COc1ccc(NC(=O)CSc2ncc3c(n2)-c2ccccc2N(C)S3(=O)=O)cc1Cl	-11.0%	1.9%[59 µM]	x	6.0%	x	0.9%
Cc1ccc(-c2csc(NC(=O)c3ccccc3F)c2C(=O)O)cc1	2.7%	5.5%[2.33 µM]	x	67.8%	-70.4*	3.8%
NC(=O)c1cc([N+](=O)[O-])ccc1N1CCN(Cc2ccccc2)CC1	-8.9%	x	0.3	15.8%	5.3	-8.2%
COc1ccccc1OC(C)C(=O)Nc1cccc(-c2nc3ccccc3s2)c1 (stereo not given)	0.3%	8.91µM*	x	18.5%	x	2.3%
Cc1cccc(NC(=O)CN2C(=O)CCSc3ccc(S(=O)(=O)N4CCOCC4)cc32)c1C	50.1µM*	-5.1%[59 µM]	-2.9	-16.9%	-1.1	-33.8%
O=C(Nc1cnc2ccccn2c1=O)c1ccc(Cl)cc1	2.6%	20.5%[59 µM]	6.1	45.6%	0.8	2.7%
Cc1cc(C)c(OCC(=O)OCCNC(=O)c2cccnc2)c(C)c1	-23.1%	25.1µM*	4.4	18.9%	4.2	u
Cc1ccccc1Nc1c(-c2ccccn2)nc2c(C)cccn12	39.8µM*	44.7µM*	u	u	-29.2	14.1µM*
Cc1nc(-c2ccc3c(c2)OCCO3)cs1	-11.2%	31.6µM*	5.0	8.1%	8.2	-16.2%
Cc1nc(CS(=O)(=O)c2ccccc2)cc(Sc2ccc(Cl)cc2Cl)n1	-6.4%	36.0%[59 µM]	1.9	33.1%	0.8	5.2%
Cc1nn(-c2ccccc2)c2nc(-c3ccco3)cc(C(=O)O)c12	u	20µM*	-4.4	9.4%	-19.0	u
SMILES	JMJD2A Tudor inh	G9a inh	CtBP-E1A blk	HP1b binding inh	Six1-Eya2 inh	BAZ2B inh
CCOC(=O)CN=C/C(C(C)=O)=C(/C)O	-7.9%	-4.8%	-12.4	26.6%	6.0	-12.8%
Cc1ccc(C(=O)/C=C/c2ccc(-c3ccccc3[N+](=O)[O-])o2)cc1	u	25.1µM*	6.8	u	-10.4	25.1µM*
CCc1ccc2oc(-c3cc(N)ccc3Cl)nc2c1	-4.7%	-20.2%[12.7 µM]	-2.1	7.4%	5.1	u
Cc1cc(OCC(=O)Nc2sc3c(c2C#N)CCC(C)C3)ccc1Cl (stereo not given)	-12.7%	9.6%[59 µM]	x	33.8%	x	3.6%
CCNc1nc(NCC)nc(C(=O)NN)n1	39.8µM*	7.6%[59 µM]	u	57.5%	u	2.82µM*
O=C(Nc1ccc(Cl)cc1)[C@@H]1[C@@H]2C(=O)N(c3ccc4ccccc4c3)C(=O)[C@@H]2[C@H]2C=CC=NN21	63.1µM*	3.16µM*	-13.2	-3.5%	-13.3	u
CCNc1nc(NCC)nc(SCC(C)=O)n1	0.7%	x	2.3	47.5%	0.0	6.4%
CN(C)CCCN(C(=O)c1ccc2c(c1)CCCC2)c1nc2ccc(F)cc2s1	u	44.7µM*	-27.1	-21.1%	u	u
CCC(C)N(CCNC(=O)CC1Oc2ccc(C)cc2NC1=O)C1CCCCC1 (stereo not given)	-14.1%	50.1µM*	8.2	36.4%	0.3	9.3%
Cc1cccc(OCCCC(=O)Nc2ccc(S(N)(=O)=O)cc2)c1	5.2%	-26.4%	3.7	47.5%	3.3	-16.6%
O=CN1CCN(C(=S)NC(=O)c2ccc(Cl)cc2)CC1	1.4%	44.7µM*	3.5	52.7%	16.4	-14.6%
CC(C)C[C@@H](CN)NC(=O)c1nc[nH]c1C(=O)N[C@@H](C)C(=O)CNC[C@H](CC(C)C)NC(=O)c1nc[nH]c1C(=O)N[C@@H](CC(=O)O)C(=O)O	79.4µM*	x	-13.5	87.7%	-13.6	x
CCCc1cc(=O)n2[nH]c(NC(=O)c3ccco3)nc2n1	6.0%	79.4µM*	-9.6	23.3%	7.0	-26.1%
Cc1cc(C)n(-c2ccc(Oc3ccccc3)c(S(=O)(=O)O)c2)n1	89.1µM*	u	5.4	3.2%	11.7	-33.8%
CCn1c(O)c(C#N)c(C)cc1=O	-12.8%	44.7µM*	15.8	15.3%	-0.6	-12.5%
CC(C)(C)NC(=O)C1CC(=O)N(CCc2ccc(F)cc2)C1 (stereo not given)	-9.7%	21.4%	-2.1	41.1%	-8.7	13.0%
COc1ccc2c(c1)c1c(c(=O)n(Cc3ccccc3)c(=O)n1Cc1ccccc1)n2C	20.3%	u	x	74.3%	x	3.1%
COC(=O)c1c(NC(=O)C2CCCCC2C(=O)O)sc2c1CCCCC2 (stereo not given)	-15.9%	31.6µM*	-4.4	-11.1%	-21.6	-30.4%
NS(=O)(=O)c1ccc(CCNC(=O)c2ccc[nH]c2=S)cc1	2.24µM*	1.41µM*	7.1	u	0.3	-18.4%
COc1ccccc1NS(=O)(=O)c1cc(NC(=O)C2CC2)ccc1N1CCOCC1	x	8.91µM*	x	x	x	-35.2%
